The list shows a part of the results. The source made the active and inactive calls. No stated cut-off is given here; in the data, active means IC50 below about 20 µM; inactive means the rest.
experiment: blockers of mitochondrial swelling via MPTP – biochemical, absorbance, uHTS hits, dose response (AID 651561); details: isolated mitochondria swelling

IC50, active:
CCCCc1nc(NCCN)c(C#N)c2c1CSC(C)(C)C2 13.3 µM
NC[C@H](Cc1ccccc1)NCCc1cc(C(F)(F)F)cc(C(F)(F)F)c1 12 µM
N=c1n(Cc2ccc(Cl)cc2)c2ccccc2n1CC(O)c1ccco1 (stereo not drawn) 5.87 µM

Reference: PubChem BioAssay AID651561 (Sanford-Burnham Center for Chemical Genomics, 2012)
